In assay [1] the target is Mitogen-activated protein kinase 3 (Homo sapiens) (UniProt P27361). The following applies: at 1 µM.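 Also: values are mean percent inhibition of MAPK3.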
Assay [2] deals with SRSF protein kinase 3 (Homo sapiens) (UniProt Q9UPE1). The following applies: at 0.1 µM.
Assay [3] shares this target. The note with it: at 1 µM.
The target of assay [4] is Mitogen-activated protein kinase 14 (Homo sapiens) (UniProt Q16539). The following applies: at 0.1 µM.
Assay [5] has the same target. The following applies: at 1 µM.
Assay [6] concerns the target Mitogen-activated protein kinase 11 (Homo sapiens) (UniProt Q15759). The note with it: at 0.1 µM.
Assay [7] shares this target. The following applies: at 1 µM.
For assay [8], the target named is T1, Mitogen-activated protein kinase 13 (Homo sapiens) (UniProt O15264).
T1 sequence (whole entry): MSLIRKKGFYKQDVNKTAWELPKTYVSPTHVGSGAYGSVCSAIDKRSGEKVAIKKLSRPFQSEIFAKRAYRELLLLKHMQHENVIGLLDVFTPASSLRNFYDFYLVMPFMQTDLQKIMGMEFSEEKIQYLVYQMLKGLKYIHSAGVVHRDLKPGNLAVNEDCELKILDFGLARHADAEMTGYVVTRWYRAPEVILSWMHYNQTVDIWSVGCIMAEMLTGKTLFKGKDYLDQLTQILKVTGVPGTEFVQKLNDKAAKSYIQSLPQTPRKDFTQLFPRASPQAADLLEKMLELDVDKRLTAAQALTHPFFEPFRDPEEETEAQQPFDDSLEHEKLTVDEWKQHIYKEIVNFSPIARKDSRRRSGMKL
The note with it: at 0.1 µM.

Assay [9] addresses T1, Mitogen-activated protein kinase 13 (Homo sapiens). The note with it: at 1 µM.
Assay [10] addresses T2, Mitogen-activated protein kinase 12 (Homo sapiens) (UniProt P53778).
T2 sequence (whole entry): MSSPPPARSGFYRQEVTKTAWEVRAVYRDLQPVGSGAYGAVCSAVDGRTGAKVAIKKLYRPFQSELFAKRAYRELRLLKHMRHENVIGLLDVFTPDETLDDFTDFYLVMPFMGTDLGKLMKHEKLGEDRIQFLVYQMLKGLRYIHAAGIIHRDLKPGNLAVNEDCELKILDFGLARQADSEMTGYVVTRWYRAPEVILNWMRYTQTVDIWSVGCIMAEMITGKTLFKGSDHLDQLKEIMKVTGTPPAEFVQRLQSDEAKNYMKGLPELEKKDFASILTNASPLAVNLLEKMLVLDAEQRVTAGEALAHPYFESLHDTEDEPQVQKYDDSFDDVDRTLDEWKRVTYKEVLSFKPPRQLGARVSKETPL
The following applies: at 0.1 µM.

Assay [11] has as its target T2, Mitogen-activated protein kinase 12 (Homo sapiens). The note with it: at 1 µM.
Assay [12] concerns the target SRSF protein kinase 1 (Homo sapiens) (UniProt Q96SB4). The note with it: at 0.1 µM.
Assay [13] has the same target. The following applies: at 1 µM.
Assay [14] addresses Phosphatidylinositol 4,5-bisphosphate 3-kinase catalytic subunit alpha isoform (Homo sapiens) (UniProt P42336). The note with it: at 0.1 µM.
For assay [15] the target is unchanged. The note with it: at 1 µM.
Assay [16] deals with T3, Phosphatidylinositol 4,5-bisphosphate 3-kinase catalytic subunit delta isoform (Homo sapiens) (UniProt O00329).
T3 sequence (whole entry): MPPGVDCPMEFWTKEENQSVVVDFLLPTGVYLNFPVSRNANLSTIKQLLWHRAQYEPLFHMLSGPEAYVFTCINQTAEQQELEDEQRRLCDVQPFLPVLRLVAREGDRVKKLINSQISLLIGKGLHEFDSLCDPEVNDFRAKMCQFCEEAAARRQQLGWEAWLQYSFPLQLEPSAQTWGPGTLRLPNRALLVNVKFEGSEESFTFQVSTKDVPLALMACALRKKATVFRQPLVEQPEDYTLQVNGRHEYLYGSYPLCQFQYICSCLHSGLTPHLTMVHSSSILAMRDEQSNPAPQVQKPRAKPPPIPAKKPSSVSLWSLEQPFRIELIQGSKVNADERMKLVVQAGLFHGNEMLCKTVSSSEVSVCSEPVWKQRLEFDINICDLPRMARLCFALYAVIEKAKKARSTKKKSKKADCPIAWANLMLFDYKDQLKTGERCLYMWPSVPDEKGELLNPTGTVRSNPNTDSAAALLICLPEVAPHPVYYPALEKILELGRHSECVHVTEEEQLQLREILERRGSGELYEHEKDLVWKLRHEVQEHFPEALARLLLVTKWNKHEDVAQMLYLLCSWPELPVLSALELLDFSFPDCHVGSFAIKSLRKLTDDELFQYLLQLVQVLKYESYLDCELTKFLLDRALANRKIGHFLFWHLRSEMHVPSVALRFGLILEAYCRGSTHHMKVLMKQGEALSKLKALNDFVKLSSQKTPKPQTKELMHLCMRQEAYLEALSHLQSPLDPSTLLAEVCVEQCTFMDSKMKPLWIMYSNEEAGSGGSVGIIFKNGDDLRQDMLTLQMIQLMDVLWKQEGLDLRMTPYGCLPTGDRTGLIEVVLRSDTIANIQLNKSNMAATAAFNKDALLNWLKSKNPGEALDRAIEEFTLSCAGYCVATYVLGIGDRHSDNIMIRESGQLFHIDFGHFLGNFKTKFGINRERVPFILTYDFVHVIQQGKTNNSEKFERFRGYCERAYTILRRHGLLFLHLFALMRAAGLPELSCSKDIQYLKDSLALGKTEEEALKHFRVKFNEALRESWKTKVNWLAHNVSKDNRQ
The following applies: at 0.1 µM.

In assay [17] the target is T3, Phosphatidylinositol 4,5-bisphosphate 3-kinase catalytic subunit delta isoform (Homo sapiens). The following applies: at 1 µM.
The target of assay [18] is Phosphatidylinositol 4-kinase beta (Homo sapiens) (UniProt Q9UBF8). The following applies: at 0.1 µM.
For assay [19] the target is unchanged. The following applies: at 1 µM.
Assay [20] concerns the target Sphingosine kinase 1 (Homo sapiens) (UniProt Q9NYA1). The following applies: at 0.1 µM.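 Also: mean percent inhibition of SPHK1 activity, measured within the GSK PKIS screening panel.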

Chain of Phosphatidylinositol 4,5-bisphosphate 3-kinase catalytic subunit alpha isoform (Homo sapiens) (P42336 whole entry, canonical isoform): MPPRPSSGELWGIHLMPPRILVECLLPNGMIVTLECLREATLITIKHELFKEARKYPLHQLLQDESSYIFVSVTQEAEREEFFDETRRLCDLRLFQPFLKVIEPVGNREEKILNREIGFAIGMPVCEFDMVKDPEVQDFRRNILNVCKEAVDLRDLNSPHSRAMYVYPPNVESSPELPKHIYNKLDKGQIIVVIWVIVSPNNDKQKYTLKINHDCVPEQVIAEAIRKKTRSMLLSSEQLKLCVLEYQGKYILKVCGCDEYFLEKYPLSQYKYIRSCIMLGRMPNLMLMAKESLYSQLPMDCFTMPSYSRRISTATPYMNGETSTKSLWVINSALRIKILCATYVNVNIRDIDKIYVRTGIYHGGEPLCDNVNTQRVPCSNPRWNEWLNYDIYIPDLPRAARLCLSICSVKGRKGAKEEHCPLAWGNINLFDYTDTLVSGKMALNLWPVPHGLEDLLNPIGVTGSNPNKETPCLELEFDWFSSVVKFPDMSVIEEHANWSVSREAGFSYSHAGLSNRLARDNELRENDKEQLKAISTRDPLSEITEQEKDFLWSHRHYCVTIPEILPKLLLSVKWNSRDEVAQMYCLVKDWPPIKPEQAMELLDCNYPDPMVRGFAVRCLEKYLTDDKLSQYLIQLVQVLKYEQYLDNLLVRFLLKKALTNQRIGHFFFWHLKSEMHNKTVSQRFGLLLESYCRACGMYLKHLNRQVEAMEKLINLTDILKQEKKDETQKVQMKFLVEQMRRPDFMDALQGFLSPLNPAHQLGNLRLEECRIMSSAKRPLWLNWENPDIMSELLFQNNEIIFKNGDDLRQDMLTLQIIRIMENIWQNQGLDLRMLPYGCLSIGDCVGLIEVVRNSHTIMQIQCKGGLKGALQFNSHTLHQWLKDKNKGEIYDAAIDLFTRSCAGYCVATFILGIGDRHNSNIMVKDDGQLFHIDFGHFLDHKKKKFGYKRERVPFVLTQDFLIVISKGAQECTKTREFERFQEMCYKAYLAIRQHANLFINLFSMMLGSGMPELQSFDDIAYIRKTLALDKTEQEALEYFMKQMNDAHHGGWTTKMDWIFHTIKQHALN
Chain of Mitogen-activated protein kinase 11 (Homo sapiens) (Q15759 whole entry): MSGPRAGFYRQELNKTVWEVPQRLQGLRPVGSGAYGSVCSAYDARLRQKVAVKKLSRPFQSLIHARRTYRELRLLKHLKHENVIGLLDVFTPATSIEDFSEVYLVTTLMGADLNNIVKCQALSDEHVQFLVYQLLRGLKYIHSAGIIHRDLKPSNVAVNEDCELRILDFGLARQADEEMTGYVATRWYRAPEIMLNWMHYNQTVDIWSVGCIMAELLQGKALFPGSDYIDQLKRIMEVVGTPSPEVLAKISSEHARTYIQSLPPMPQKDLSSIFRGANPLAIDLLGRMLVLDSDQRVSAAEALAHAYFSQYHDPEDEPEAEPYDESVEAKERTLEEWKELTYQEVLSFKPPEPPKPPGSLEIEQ
Chain of Phosphatidylinositol 4-kinase beta (Homo sapiens) (Q9UBF8 2-816 limits assumed): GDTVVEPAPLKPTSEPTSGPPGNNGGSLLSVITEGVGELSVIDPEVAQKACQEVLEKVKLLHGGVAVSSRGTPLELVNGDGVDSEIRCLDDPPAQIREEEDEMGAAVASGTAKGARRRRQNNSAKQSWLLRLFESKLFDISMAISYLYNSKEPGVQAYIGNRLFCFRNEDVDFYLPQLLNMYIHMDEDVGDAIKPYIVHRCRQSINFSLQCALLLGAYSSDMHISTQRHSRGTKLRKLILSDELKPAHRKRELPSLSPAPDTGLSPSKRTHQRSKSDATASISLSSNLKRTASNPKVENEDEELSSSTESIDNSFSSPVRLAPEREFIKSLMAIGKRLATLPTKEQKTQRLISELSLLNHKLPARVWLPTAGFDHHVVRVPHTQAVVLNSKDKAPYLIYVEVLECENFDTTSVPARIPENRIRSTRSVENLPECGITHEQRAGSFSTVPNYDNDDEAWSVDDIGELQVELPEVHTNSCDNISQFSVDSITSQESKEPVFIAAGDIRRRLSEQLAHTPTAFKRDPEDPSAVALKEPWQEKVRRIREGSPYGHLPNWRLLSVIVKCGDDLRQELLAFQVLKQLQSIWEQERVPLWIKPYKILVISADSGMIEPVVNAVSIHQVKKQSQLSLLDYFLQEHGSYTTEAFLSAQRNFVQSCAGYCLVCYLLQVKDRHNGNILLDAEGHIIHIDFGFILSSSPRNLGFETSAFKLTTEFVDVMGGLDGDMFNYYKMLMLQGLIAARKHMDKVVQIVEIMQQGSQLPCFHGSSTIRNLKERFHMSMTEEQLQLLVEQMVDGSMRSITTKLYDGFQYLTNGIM
Chain of Mitogen-activated protein kinase 3 (Homo sapiens) (P27361 whole entry): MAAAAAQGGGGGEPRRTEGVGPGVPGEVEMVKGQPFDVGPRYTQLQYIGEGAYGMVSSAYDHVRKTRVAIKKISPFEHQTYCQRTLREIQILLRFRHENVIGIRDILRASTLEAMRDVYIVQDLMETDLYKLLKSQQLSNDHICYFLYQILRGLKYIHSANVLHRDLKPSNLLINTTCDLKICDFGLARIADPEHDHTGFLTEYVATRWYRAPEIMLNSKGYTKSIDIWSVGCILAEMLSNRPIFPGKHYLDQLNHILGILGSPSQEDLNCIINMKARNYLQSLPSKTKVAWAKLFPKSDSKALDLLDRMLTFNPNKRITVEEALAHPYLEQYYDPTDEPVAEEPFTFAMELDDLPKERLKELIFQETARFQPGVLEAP
Chain of Sphingosine kinase 1 (Homo sapiens) (Q9NYA1 whole entry): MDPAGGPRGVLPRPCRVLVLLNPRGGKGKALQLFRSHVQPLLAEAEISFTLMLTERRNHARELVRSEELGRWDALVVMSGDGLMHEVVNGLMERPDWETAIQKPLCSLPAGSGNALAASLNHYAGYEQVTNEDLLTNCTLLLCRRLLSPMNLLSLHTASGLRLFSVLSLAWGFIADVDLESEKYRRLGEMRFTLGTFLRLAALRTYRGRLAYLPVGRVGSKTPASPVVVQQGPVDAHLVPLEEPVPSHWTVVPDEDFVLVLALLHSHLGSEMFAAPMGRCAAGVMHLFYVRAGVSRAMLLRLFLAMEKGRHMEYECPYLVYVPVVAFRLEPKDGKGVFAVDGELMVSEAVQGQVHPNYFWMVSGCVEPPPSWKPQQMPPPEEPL
Chain of Mitogen-activated protein kinase 14 (Homo sapiens) (Q16539 whole entry): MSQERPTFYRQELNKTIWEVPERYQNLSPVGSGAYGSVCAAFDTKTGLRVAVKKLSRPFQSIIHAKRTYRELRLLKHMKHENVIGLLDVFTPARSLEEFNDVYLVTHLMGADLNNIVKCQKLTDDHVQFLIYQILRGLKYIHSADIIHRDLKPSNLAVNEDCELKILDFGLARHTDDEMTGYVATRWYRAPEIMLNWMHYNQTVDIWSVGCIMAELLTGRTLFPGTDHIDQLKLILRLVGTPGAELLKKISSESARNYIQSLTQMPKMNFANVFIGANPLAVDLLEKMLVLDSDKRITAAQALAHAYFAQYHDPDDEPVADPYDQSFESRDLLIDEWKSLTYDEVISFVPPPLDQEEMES
Chain of SRSF protein kinase 1 (Homo sapiens) (Q96SB4 whole entry): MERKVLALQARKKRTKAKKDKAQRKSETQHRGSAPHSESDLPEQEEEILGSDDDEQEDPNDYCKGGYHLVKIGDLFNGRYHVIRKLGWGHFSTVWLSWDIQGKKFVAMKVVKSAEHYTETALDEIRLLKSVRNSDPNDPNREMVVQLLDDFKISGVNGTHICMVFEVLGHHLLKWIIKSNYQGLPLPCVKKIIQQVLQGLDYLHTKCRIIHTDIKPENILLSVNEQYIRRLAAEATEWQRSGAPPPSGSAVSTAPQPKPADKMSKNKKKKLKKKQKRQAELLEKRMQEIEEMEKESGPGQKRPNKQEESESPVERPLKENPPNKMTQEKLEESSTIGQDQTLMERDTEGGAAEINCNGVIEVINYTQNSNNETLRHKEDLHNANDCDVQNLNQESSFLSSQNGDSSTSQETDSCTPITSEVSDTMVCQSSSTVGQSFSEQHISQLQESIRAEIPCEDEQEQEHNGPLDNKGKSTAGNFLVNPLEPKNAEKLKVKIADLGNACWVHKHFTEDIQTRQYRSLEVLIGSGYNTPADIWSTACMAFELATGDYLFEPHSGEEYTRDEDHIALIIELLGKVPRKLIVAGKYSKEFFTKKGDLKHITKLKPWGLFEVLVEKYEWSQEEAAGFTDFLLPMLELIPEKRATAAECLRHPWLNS
Chain of SRSF protein kinase 3 (Homo sapiens) (Q9UPE1 whole entry): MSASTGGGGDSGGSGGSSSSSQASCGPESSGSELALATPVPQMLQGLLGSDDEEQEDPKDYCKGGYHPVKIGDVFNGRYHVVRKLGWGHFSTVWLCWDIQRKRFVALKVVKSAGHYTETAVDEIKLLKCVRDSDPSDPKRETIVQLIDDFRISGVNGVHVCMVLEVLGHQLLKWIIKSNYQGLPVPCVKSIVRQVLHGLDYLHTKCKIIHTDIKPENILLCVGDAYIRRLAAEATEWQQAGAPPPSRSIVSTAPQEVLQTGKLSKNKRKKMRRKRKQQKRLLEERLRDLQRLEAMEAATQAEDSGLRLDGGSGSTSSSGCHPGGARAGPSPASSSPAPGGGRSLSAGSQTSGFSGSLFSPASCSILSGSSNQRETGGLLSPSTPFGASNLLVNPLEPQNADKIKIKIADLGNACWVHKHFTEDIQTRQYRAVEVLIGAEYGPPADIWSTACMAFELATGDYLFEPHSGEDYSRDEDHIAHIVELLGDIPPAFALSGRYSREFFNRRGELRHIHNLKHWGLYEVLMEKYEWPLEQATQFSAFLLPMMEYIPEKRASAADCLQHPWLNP

As to `Cc1cccc(Nc2ncc(-c3ccccc3)o2)c1`, the inhibition (commonly the change of the read-out against control, counted positive when it falls) in assay [1] is 3.87%; in assay [2], 3.41%; in assay [3], -1.61%; in [4], 5.91%; in [5], 6.59%; in [6], 3.23%. For the same compound, the inhibition in assay [7] was 6.62%; in [8], 1.76%; in [9], 2.94%; in assay [10] it was 2.73%; in [11] it was 4.77%; in [12] it was -2.35%. Moreover, the inhibition is 0.2% in [13]; 0.69% in assay [14]; -0.17% in assay [15]; 0.73% in [16]; 1.52% in assay [17]; 1.05% in assay [18]. Moreover, the inhibition in [19] worked out at 2.54%; in assay [20], 1%.

`FC(F)(F)c1cccc(-c2nn3ncccc3c2-c2ccnc(Nc3ccc4c(c3)OCCO4)n2)c1`: the inhibition in assay [1] was 2.04%; in assay [2], -0.87%; in assay [3], -0.58%; in [4], 30%; in assay [5], 73.7%; in [6], 14.1%. Further, the inhibition in [7] is 52.2%; in assay [8], 0.07%; in assay [9], 3.46%; in assay [10], 3.07%; in assay [11], 2.93%; in [12], -2.68%. Also, the inhibition in assay [13] is -5.33%; in assay [14], 1.87%; in assay [15], 3.02%; in assay [16] it was 1.36%; in assay [17] it was 4%; in assay [18], -4.9%. In addition, the inhibition was 3.59% in assay [19] and -1.16% in assay [20].

As for `COC(=O)Nc1nc2ccc(S(=O)(=O)c3ccc(NC(=O)Nc4cc(C(F)(F)F)ccc4F)cc3)cc2[nH]1`, the inhibition is 3.32% in assay [1]; -1.38% in assay [2]; -1.81% in assay [3]; 3.23% in assay [4]; 8.81% in assay [5]; 8.26% in assay [6]. The inhibition is 8.9% in assay [7]; 1.33% in assay [8]; 2.66% in assay [9]; 1.77% in [10]; 2.36% in assay [11]; -1.52% in assay [12]. Besides, the inhibition is -4.55% in assay [13]; 0.87% in assay [14]; 2.69% in assay [15]; 2.19% in [16]; 2.98% in [17]; 1.19% in [18]. The figures for the inhibition in assay [19] and in assay [20] were 1.36% and -0.71%, respectively.

`CC(C)COC(=O)c1ccc2c(c1)/C(=C/Nc1ccc(S(N)(=O)=O)cc1)C(=O)N2`: the inhibition was 13.5% in assay [1]; -1.27% in [2]; -1.97% in assay [3]; -0.94% in assay [4]; -2.21% in assay [5]; -0.49% in [6]. For the same compound, the inhibition in assay [7] is 7.86%; in [8] it was -1%; in assay [9], 1.38%; in [10] it was 0.22%; in assay [11], -0.52%; in [12], -0.82%. Moreover, the inhibition was -1.99% in [13]; 3.8% in assay [14]; -1.43% in assay [15]; 0.18% in [16]; 2.64% in assay [17]; 4.22% in assay [18]. The values for the inhibition in assay [19] and in assay [20] were -2.78% and 2.57%, respectively.

On to `COc1cc2ncn(-c3cc(OCc4ccccc4C(F)(F)F)c(C(=O)N(C)C)s3)c2cc1OC`, for which the inhibition in assay [1] is -0.07%; in [2] it was -2.08%; in assay [3], -1.83%; in assay [4] it was 7.43%; in [5] it was 1.82%; in assay [6], -4.05%. The inhibition in assay [7] was 1.82%; in assay [8], -0.21%; in assay [9] it was 0.14%; in [10] it was 0.9%; in [11], 0.94%; in assay [12] it was -1.25%. Moreover, the inhibition in assay [13] is -2.46%; in assay [14] it was 0.78%; in assay [15], 1.16%; in [16], 0.51%; in [17], 2.3%; in assay [18], 2.07%. Besides, the inhibition in [19] stood at 0.96%; in assay [20], 2.3%.

Turning to `CC(C)(CO)CNC(=O)c1ccc2c(c1)/C(=N/Nc1ccc(S(N)(=O)=O)cc1)C(=O)N2`, the inhibition was 16.6% in [1]; -0.87% in assay [2]; -1.79% in assay [3]; 2.1% in assay [4]; 1.84% in [5]; 2.96% in assay [6]. For the same compound, the inhibition in assay [7] was 9.13%; in assay [8] it was -0.56%; in assay [9], 0.83%; in assay [10], -0.2%; in [11], 0.79%; in [12] it was -1.95%. Besides, the inhibition was -1.91% in [13]; -2.03% in assay [14]; -1.12% in [15]; -0.73% in [16]; 2.18% in assay [17]; -1.03% in assay [18]. Moreover, the figures for the inhibition in assay [19] and in [20] were -0.32% and 0.09%, respectively.

For the origin of these results see ChEMBL document CHEMBL1961873, “Compounds: GSK PKIS; Assays: Nanosyn kinase panel” (2012).
